Values joined by “and” are separate entries in the source; they are usually repeats but may differ in a detail not shown here. Equal values may be shown once. Hit rate of the full screen: of about 310,000 compounds, about 11,000 (3.5%) were called active. Roughly 4% stayed inconclusive and do not appear here. Shown is part of a subset that was picked to be rich in actives. Values without a mark were called inactive. Calls follow the shape of the dose curve; as a rule, active = well fitted inhibition curve with a large enough effect; inconclusive = small, poorly fitted or top-dose-only effect, or another doubt; inactive = no such curve, though single readings can be large or run the other way.
Potency is read from the fitted curve at half-maximal effect.

This test addresses 4'-phosphopantetheinyl transferase ffp (Bacillus subtilis) (UniProt Q9F4F7). In words: qHTS Assay for Inhibitors of Bacillus subtilis Sfp phosphopantetheinyl transferase (PPTase).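 Also: the enzyme is Sfp with the accession as filed and its product quenches rhodamine fluorescence.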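 As to largest response in the series, negative = inhibition: 0% = enzyme reaction without inhibitor and -100% = no enzyme wells.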 The settings on record: Biochemical Sfp PPTase activity. From the text: Assay Submitter: Michael Burkart, University of California, San Diego
Screening Center PI: Austin, C.P.
Screening Center: NIH Chemical Genomics Center [NCGC]
The covalent attachment of a phosphopantetheinyl (4'-PP) arm to a variety of synthases and other proteins is a key posttranslational protein modification. The 4'-PP is installed on the proteins post-translationally from coenzyme A (CoA) on a conserved serine residue by action of phosphopantetheinyl transferase (PPTase) enzymes. Phosphopantetheinylation is essential for synthase activity, and removal of the PPTase gene precludes natural product synthesis in microorganisms, or in the case of fatty acid biosynthesis, renders the organism unviable. PPTase enzymes belong to a distinct structural superfamily. Within bacteria, these enzymes are grouped into two classes based upon primary structure, the AcpS-Type and Sfp-Type PPTases.
Sfp-type PPTases, corresponding to an activator of surfactin production in Bacillus subtilis, are responsible for modifying type I polyketide and nonribosomal peptide synthases of prokaryotes. Sfp-type PPTases are responsible for the activation of a variety of pathogen-associated virulence factors. Among these compounds are toxins such as mycolactone from Mycobacterium ulcerans, siderophores such as vibriobactin from Vibrio cholerae or mycobactin from Mycobacterium tuberculosis, as well as the mycolic acids which form the waxy cell wall of Mycobacteria. The biosyntheses of these natural products are considered attractive targets for drug design.
In search of small molecule Sfp-PPTase inhibitors, a fluorescence quenching assay was developed for detection of Bacillus subtilis Sfp-PPTase enzymatic activity in a miniaturized high-throughput format. The consensus ybbr acceptor peptide […] was N-terminally labeled with Black Hole Quencher-2 (BHQ-2) and used in combination with rhodamine-labeled coenzyme A as a co-substrate.
Inhibition of Sfp-PPTase was detected by recording the fluorescence intensity change over a 30-minute reaction period at a 525 nm excitation and 598 nm emission. Reagents were supplied by Michael Burkart and Timothy Foley, University of California at San Diego.
This BioAssay deposition is for validation of the developed Sfp-PPtase assay.
Assay Buffer: 50 mM Hepes-Na pH 7.6, 10 mM MgCl2, 0.01% Nonidet P-40, and 0.01% BSA.
3 uL of Sfp-PPTase enzyme (final concentration 15 nM) and 1 uL of substrate mixture (final concentration for rhodamine-CoA and BHQ-2-YbbR 5 uM and 12.5 uM, respectively) dispensed in columns 1, 2, 5 - 48. Columns 1 and 2 used to generate neutral control (uninhibited reaction)
Three uL of reagents, consisting of buffer (in columns 3 and 4 as negative control) and Sfp-PPTase (in columns 1, 2, 5 - 48) were dispensed into 1,536-well Greiner black solid bottom plate. Compounds (23 nL) were transferred via Kalypsys pintool equipped with 1,536-pin array. The plate was incubated for 15 min at room temperature, followed by the addition of 1 uL substrate to start the reaction. The plate was then centrifuged at 1000 rpm for 15 seconds, and the fluorescence intensity recorded on a ViewLux High-throughput CCD imager (Perkin-Elmer) using standard BODIPY optics (525 nm excitation and 598 nm emission). The plate was then incubated for 30 minutes, and a second read on the ViewLux was performed. The fluorescence intensity difference over the 30-minute period was used to calculate the respective reaction rate for each well.
For the compound `Cc1nc2ccccn2c1P(=S)(N1CCCCC1)N1CCCCC1`, the Potency was 56.2 µM (active).

For the compound `CCCCCCCCCCCCCC(=O)O[C@@H]1[C@@H](C)[C@@]2(O)[C@@H](C=C(CO)C[C@]3(O)C(=O)C(C)=C[C@@H]23)[C@@H]2C(C)(C)[C@]12OC(C)=O`, the largest response in the series, negative = inhibition was 9.82%.

As for `CCCCCCCCCCCCN=C(N)N`, the largest response in the series, negative = inhibition is -27%.

Take `Cc1cccc(-n2c(C)nc3cc(C(=O)N4CCC5(CC4)OCCO5)ccc32)c1`: the largest response in the series, negative = inhibition is 8.78%.

For the compound `C[C@@]12CCC3C(CC[C@@H]4CC(O)CC[C@@]34C)C1CCC2O` (some centres not stated), the largest response in the series, negative = inhibition was 7.22%.

For `COP(=O)(NS(=O)(=O)c1ccccc1)OC`, the largest response in the series, negative = inhibition was 17.4%.

`O=C(NC(c1ccc(Cl)cc1)P(=O)(Oc1ccccc1)Oc1ccccc1)OCc1ccccc1` (configuration not stated): the largest response in the series, negative = inhibition was 19.5%.

With `CCOC(=O)c1c(N)n(Cc2ccccc2)c2nc3ccccc3nc12`, the largest response in the series, negative = inhibition was 13.5%.

In the case of `COc1ccc(CNCCc2ccc3c(c2)OCO3)c(OC)c1OC`, the largest response in the series, negative = inhibition was -17.5%.

Consider `Cc1noc(C)c1CSc1nc2cc(S(=O)(=O)N3CCOCC3)ccc2o1`, for which the Potency was 20 µM (active).

As for `CNC(=S)N/N=C1\C2CN3CCN(C2)CC1(c1ccccc1)C3`, the largest response in the series, negative = inhibition is -18%.

Consider `C[N+]12CN3CN(CN(C3)C1)C2`, for which the largest response in the series, negative = inhibition was 12.8%.

Regarding `CN(C)C(=O)NC(O)C(Cl)(Cl)Cl` (configuration not stated), the largest response in the series, negative = inhibition was 0.838%.

As for `COc1ccc(CN2C(=O)NC(=O)/C(=C\c3ccc(OC)c(OC)c3OC)C2=O)cc1`, the Potency was 56.2 µM (active).

Turning to `CCC1(c2ccccc2)C(=O)NC(=O)N(C)C1=O` (configuration not stated), the largest response in the series, negative = inhibition is 9.18%.

In the case of `CCOC(=O)c1c(C)c(C(=O)N2CCC3(CC2)OCCO3)c(C)n1CC`, the largest response in the series, negative = inhibition was -3.49%.

Turning to `Cc1cccc(-n2c(O)c(C=NC34CN5CN(CN(C5)C3)C4)c(=O)[nH]c2=O)c1`, the largest response in the series, negative = inhibition was 9.77%.

Regarding `c1ccc2sc(C3CCCNC3)nc2c1` (configuration not stated), the largest response in the series, negative = inhibition was 9.62%.

As to `Cc1cccc([C@H](C)c2cnc[nH]2)c1C`, the largest response in the series, negative = inhibition was 9.27%.

Take `CN1CCCC(=C(c2cccs2)c2cccs2)C1`: the largest response in the series, negative = inhibition is 3.76%.

Consider `O=C1N=c2ccccc2=C/C1=C\c1c(O)[nH]c(=S)[nH]c1=O`, for which the Potency was 25.1 µM (active).

Take `Fc1ccc(C(OCCN2CCN(C/C=C\c3ccccc3)CC2)c2ccc(F)cc2)cc1`: the Potency is 89.1 µM (active).

For `CNP1(NC)=Nc2nn(-c3ccccc3)c(N)c2C(c2ccccc2)=N1`, the largest response in the series, negative = inhibition is 2.05%.

For `CC(C)(O)c1[se]c2ccccc2c1I`, the largest response in the series, negative = inhibition is -14.3%.

For `CC1=CC(=O)C2=C(C)C[C@H](O)[C@H]3[C@H](C)C(=O)O[C@@H]3C12` (some centres not stated), the largest response in the series, negative = inhibition is 33%.

With `c1csc(CN2CC3(CCNCC3)C2)n1`, the largest response in the series, negative = inhibition was 12.2%.

As for `COc1cccc(N2C(=O)NC(=O)/C(=C\c3ccc([N+](=O)[O-])s3)C2=O)c1`, the Potency is 31.6 µM (active).

For `CCOC(=O)C1(CCc2ccccc2)CCN(Cc2ccco2)CC1`, the largest response in the series, negative = inhibition is -10.9%.

`c1cc2c(cc1CCNC1CCCCCC1)OCO2`: the largest response in the series, negative = inhibition was -0.383%.

On to `O=C(CCN1CCCCC1)NCC(=O)Nc1ccc(Br)cc1C(=O)c1ccccc1`, for which the largest response in the series, negative = inhibition is -17.5%.

For `COc1ccc(C2CC(c3cccs3)=NN2c2nc(C)c(C(C)=O)s2)cc1OC` (configuration not stated), the Potency was 39.8 µM (active).

Take `c1ccc2c(c1)[I+]c1ccccc1-2`: the largest response in the series, negative = inhibition is -15.8% and 9.27%.

Take `CCCCCCCCc1[se]c2ccccc2c1Br`: the largest response in the series, negative = inhibition is 14.5%.

`CC(C)CN1CCN(Cc2ccccc2C(F)(F)F)CC1CCO` (configuration not stated): the largest response in the series, negative = inhibition is 6.48%.

With `C/C=C1\C2C=C(C)CC1(N)c1ccc(=O)[nH]c1C2` (configuration not stated), the largest response in the series, negative = inhibition is 24.3%.

On to `CN1[C@@H]2CC[C@H]1CC(OC(=O)c1cc(Cl)cc(Cl)c1)C2` (some centres not stated), for which the largest response in the series, negative = inhibition was 10.2%.

As for `O=C(N/N=C/c1c(O)n(C2CC2)c(=S)[nH]c1=O)c1ccccc1Cl`, the largest response in the series, negative = inhibition is 9.37%.

Regarding `CC(C)Oc1cccc(C(=O)C2CCCN(C3CCOCC3)C2)c1` (configuration not stated), the largest response in the series, negative = inhibition was 17.1%.

Regarding `C/C(=C\C=C/[C@@H](C)C(=O)O)[C@H]1CN[C@H](C(=O)O)[C@@H]1CC(=O)O`, the Potency was 63.1 µM (active).

Turning to `Cc1ccc2c(c1)=C/C(=C\c1c(O)[nH]c(=O)[nH]c1=O)C(=O)N=2`, the Potency is 28.2 µM (active).

Consider `CC(=O)c1c(O)c(C)c(O)c(Cc2c(O)c3c(c(C(=O)/C=C/c4ccccc4)c2O)OC(C)(C)C=C3)c1O`, for which the largest response in the series, negative = inhibition is -11.4% and -12.1% and -5.71%.

Turning to `O=c1c2ccccc2nc(/C=C/c2ccco2)n1-c1ccccc1O`, the Potency is 10 µM (active).
